Some targets named below: Hsp53 (Homo sapiens, UniProt P04637 1-393); Xlp53 (Xenopus laevis, UniProt Q7T1D0 1-362); Mmp53 (Mus musculus, UniProt P02340 1-390).
What all share (experiment): fluorescence anisotropy competition titration; 25 mM sodium phosphate (purification buffer pH 7.2), 225 mM NaCl, 10% v/v glycerol, 5 mM DTT, 0.2 mg/mL BSA, 22 C; low values mean tight binding
Settings in all cases: protein: recombinant; tags: N-terminal 6xHis-lipoyl-TEV tag, cleaved; chain copies: 4; dsDNA, one strand shown

In another assay the target is T1, Dmp53 (Drosophila melanogaster, UniProt Q9N6D8 1-385).
T1 sequence: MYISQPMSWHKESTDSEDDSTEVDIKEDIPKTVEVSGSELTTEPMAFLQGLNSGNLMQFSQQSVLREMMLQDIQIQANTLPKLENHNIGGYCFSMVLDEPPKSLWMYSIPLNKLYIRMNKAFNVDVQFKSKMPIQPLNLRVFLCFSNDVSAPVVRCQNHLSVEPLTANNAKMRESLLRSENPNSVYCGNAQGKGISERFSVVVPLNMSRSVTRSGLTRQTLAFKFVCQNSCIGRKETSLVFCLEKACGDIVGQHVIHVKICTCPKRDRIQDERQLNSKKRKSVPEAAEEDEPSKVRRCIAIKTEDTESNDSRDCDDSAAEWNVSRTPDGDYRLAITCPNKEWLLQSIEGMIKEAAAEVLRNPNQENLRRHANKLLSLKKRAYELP

The target of the next assay is T2, Drp53 (Danio rerio, UniProt P79734 1-373).
T2 sequence: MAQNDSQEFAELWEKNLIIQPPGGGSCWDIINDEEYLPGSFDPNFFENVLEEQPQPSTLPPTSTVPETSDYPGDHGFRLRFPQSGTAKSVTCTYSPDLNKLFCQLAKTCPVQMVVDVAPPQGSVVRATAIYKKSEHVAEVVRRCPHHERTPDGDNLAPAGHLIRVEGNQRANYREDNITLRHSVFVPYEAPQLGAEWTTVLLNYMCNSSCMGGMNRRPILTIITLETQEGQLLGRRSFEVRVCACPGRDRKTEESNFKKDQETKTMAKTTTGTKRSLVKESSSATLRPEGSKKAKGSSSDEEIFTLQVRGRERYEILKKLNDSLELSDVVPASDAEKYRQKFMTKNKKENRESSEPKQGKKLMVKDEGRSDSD

Another assay addresses T3, ΔNp63α (Homo sapiens, UniProt Q9H3D4-2 1-586).
T3 sequence: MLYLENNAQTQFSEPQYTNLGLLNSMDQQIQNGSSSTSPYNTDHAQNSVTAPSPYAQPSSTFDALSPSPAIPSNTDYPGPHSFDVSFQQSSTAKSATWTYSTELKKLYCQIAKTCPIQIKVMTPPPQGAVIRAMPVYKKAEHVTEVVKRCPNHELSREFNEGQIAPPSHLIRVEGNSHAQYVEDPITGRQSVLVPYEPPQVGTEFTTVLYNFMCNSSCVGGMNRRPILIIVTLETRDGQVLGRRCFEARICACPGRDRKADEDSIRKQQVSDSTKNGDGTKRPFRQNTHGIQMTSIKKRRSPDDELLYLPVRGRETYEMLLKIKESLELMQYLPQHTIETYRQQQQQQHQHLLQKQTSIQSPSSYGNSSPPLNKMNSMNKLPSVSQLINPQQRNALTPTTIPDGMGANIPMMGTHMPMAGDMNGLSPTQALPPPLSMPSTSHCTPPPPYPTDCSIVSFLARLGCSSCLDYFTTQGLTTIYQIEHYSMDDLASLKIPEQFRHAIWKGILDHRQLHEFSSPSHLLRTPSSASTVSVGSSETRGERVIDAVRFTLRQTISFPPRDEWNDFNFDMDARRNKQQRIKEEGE

In the next assay the target is T4, ΔNp63β (Homo sapiens, UniProt Q9H3D4-4 1-461).
T4 sequence: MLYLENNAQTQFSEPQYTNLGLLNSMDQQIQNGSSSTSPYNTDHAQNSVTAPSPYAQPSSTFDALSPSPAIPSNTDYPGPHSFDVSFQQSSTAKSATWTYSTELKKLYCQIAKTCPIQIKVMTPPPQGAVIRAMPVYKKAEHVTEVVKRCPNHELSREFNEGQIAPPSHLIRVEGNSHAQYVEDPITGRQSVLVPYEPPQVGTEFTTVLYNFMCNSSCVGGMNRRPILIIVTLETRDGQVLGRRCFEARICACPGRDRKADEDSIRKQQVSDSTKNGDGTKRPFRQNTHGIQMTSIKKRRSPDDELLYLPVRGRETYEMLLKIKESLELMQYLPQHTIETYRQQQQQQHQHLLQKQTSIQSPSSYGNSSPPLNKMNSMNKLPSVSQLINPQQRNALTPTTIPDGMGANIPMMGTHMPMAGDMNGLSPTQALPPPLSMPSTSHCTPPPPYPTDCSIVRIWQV

The target in the next assay is T5, ΔNp63γ (Homo sapiens, UniProt Q9H3D4-6 1-393).
T5 sequence: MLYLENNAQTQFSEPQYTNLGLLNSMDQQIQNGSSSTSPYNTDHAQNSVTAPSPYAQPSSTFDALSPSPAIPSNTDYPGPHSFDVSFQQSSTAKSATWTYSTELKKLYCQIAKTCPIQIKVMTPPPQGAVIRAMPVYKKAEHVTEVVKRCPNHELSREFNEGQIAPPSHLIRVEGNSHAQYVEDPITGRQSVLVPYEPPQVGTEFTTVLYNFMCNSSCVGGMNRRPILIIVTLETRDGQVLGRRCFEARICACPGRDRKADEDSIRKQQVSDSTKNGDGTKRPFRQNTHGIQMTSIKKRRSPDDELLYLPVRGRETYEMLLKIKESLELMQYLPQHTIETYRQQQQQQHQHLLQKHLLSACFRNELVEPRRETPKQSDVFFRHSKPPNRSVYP

The next assay addresses T6, ΔNp73β (Homo sapiens, UniProt O15350-9 1-450).
T6 sequence: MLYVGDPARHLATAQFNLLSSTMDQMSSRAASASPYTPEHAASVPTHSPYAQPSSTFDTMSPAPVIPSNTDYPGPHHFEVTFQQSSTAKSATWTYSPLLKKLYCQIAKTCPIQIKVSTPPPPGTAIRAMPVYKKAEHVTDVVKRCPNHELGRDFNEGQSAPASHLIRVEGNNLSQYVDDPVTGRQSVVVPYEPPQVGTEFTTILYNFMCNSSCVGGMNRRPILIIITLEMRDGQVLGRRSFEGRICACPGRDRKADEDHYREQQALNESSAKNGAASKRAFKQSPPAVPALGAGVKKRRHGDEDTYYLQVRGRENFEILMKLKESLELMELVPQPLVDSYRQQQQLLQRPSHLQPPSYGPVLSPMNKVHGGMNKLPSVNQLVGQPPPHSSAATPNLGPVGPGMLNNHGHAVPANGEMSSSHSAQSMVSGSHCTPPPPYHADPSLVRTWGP

For another assay, the target named is T7, p73CT (Homo sapiens, UniProt O15350 104-383).
T7 sequence: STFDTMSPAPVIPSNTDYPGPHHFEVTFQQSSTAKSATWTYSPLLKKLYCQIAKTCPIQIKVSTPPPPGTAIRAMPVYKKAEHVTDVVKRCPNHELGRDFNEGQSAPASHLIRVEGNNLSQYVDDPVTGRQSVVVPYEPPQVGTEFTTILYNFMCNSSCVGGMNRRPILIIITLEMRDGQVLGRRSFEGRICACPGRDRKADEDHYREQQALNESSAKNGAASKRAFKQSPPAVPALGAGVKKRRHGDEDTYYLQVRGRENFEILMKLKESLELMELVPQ

In article PMC2807882, “Conservation of DNA-binding specificity and oligomerisation properties within the p53 family” one finds binding signal data, which are given here for eight sequences.

Sequence of Xlp53 (Q7T1D0 entry or part of it): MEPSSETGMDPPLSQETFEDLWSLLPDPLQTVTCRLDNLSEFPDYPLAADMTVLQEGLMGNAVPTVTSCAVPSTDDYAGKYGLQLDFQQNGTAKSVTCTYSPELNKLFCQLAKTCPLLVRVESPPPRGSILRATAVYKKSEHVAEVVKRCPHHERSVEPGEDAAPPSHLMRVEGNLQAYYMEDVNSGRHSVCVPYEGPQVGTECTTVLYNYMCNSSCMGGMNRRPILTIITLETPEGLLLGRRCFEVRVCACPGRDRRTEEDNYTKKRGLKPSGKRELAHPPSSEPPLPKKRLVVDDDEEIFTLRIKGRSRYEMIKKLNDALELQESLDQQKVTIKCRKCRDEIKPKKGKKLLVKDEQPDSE
Sequence of Hsp53 (P04637 whole entry): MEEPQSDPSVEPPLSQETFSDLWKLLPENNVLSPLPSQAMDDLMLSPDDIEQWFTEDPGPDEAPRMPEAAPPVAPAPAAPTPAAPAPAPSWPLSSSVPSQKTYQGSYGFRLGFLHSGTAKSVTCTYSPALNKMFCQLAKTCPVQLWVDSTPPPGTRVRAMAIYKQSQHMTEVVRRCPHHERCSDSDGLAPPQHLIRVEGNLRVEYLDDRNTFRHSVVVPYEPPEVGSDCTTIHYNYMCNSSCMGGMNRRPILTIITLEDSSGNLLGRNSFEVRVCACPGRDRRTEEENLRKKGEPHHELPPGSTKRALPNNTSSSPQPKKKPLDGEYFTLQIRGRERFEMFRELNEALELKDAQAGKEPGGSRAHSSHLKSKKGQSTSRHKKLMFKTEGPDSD
Sequence of Mmp53 (P02340 whole entry): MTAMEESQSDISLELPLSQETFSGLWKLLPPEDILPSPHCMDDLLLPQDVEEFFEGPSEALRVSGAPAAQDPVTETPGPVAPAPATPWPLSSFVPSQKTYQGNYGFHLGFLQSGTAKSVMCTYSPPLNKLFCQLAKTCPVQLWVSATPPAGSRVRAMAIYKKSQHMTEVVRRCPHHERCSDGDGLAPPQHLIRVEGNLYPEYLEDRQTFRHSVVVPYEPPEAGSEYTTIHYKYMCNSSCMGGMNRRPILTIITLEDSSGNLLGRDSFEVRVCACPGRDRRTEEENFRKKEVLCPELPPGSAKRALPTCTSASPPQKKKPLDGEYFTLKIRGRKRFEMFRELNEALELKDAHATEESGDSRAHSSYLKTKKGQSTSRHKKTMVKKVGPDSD

On to CGCGGACATGTCTGGACATGTCCCGC, for which the binding signal in the assay with Dmp53 was 0.03 delta log10 Kd; with Drp53 it was 0.02 delta log10 Kd; with Hsp53, 0.13 delta log10 Kd; with Xlp53, 0.07 delta log10 Kd; with ΔNp63α it was 0.04 delta log10 Kd; with ΔNp63β, 0.05 delta log10 Kd. Moreover, the binding signal with ΔNp63γ stood at 0.05 delta log10 Kd; in the assay with ΔNp73β, 0 delta log10 Kd; in the assay with Mmp53 it was 0.11 delta log10 Kd; with p73CT, 0.08 delta log10 Kd.

Regarding CGCAGACATGTCCGGACATGTCCCGC, the binding signal was 0.03 delta log10 Kd in the assay with Dmp53; 0.01 delta log10 Kd with Drp53; 0.01 delta log10 Kd with Hsp53; 0 delta log10 Kd in the assay with Xlp53; 0 delta log10 Kd with ΔNp63α; 0.03 delta log10 Kd with ΔNp63β. The binding signal with ΔNp63γ was 0.04 delta log10 Kd; with ΔNp73β, 0.01 delta log10 Kd; in the assay with Mmp53, 0.05 delta log10 Kd; with p73CT it was 0.02 delta log10 Kd.

With CGCGGATATGTCCGGACATGTCCCGC, the binding signal in the assay with Dmp53 came to 1.01 delta log10 Kd; with Drp53, 0.58 delta log10 Kd; in the assay with Hsp53 it was 0.56 delta log10 Kd; in the assay with Xlp53, 0.62 delta log10 Kd; with ΔNp63α it was 0.68 delta log10 Kd; with ΔNp63β, 0.85 delta log10 Kd. Besides, the binding signal was 0.97 delta log10 Kd with ΔNp63γ, 1.04 delta log10 Kd with ΔNp73β, 0.34 delta log10 Kd with Mmp53 and 1.06 delta log10 Kd with p73CT.

For CGCGGACGTGTCCGGACATGTCCCGC, the binding signal amounted to 0.18 delta log10 Kd with Dmp53; 0.54 delta log10 Kd with Drp53; 0.43 delta log10 Kd with Hsp53; 0.44 delta log10 Kd in the assay with Xlp53; 0.07 delta log10 Kd in the assay with ΔNp63α; 0.2 delta log10 Kd with ΔNp63β. Also, the binding signal with ΔNp63γ turned out to be 0.19 delta log10 Kd; with ΔNp73β it was 0.27 delta log10 Kd; with Mmp53 it was 0.31 delta log10 Kd; with p73CT, 0.22 delta log10 Kd.

Consider CGCGGACATCTCCGGACATGTCCCGC, for which the binding signal with Dmp53 amounted to 1.51 delta log10 Kd; with Drp53 it was 1.3 delta log10 Kd; in the assay with Hsp53 it was 0.9 delta log10 Kd; with Xlp53, 1.38 delta log10 Kd; in the assay with ΔNp63α, 1.33 delta log10 Kd; with ΔNp63β it was 1.45 delta log10 Kd. The binding signal in the assay with ΔNp63γ is 1.68 delta log10 Kd; with ΔNp73β, 1.8 delta log10 Kd; in the assay with Mmp53, 0.67 delta log10 Kd; with p73CT, 1.56 delta log10 Kd.

For CGCGGACATGGCCGGACATGTCCCGC, the binding signal in the assay with Dmp53 turned out to be 0.93 delta log10 Kd; with Hsp53, 0.73 delta log10 Kd; with Xlp53 it was 0.89 delta log10 Kd; with ΔNp63α it was 0.85 delta log10 Kd; with ΔNp63β, 1.06 delta log10 Kd; with ΔNp63γ, 1.21 delta log10 Kd. The binding signal with ΔNp73β stood at 1.18 delta log10 Kd; with p73CT, 1 delta log10 Kd.

As for CGCGGAAATGTCCGGACATGTCCCGC, the binding signal stood at 1.31 delta log10 Kd with Dmp53; 1.13 delta log10 Kd with Drp53; 0.77 delta log10 Kd in the assay with Hsp53; 0.9 delta log10 Kd with Xlp53; 1.08 delta log10 Kd in the assay with ΔNp63α; 0.93 delta log10 Kd in the assay with ΔNp63β. Besides, the binding signal worked out at 1.4 delta log10 Kd with ΔNp63γ, 1.49 delta log10 Kd in the assay with ΔNp73β, 0.52 delta log10 Kd with Mmp53 and 1.35 delta log10 Kd in the assay with p73CT.

With CGCGGGCATGTCCGGACATGTCCCGC, the binding signal worked out at 0.25 delta log10 Kd with Dmp53; 0 delta log10 Kd with Drp53; 0.07 delta log10 Kd with Hsp53; 0.01 delta log10 Kd with Xlp53; 0 delta log10 Kd in the assay with ΔNp63β; 0.06 delta log10 Kd with ΔNp63γ. Besides, the binding signal in the assay with Mmp53 was determined as 0.03 delta log10 Kd.
